The record followed here is PubChem BioAssay (EPA / NIEHS).

“And” between values parts separate entries of the source, which are not always exact repeats. Identical values can stand only once. Records with an inconclusive call do not appear. Some compounds were tested as several samples or in several runs, with calls that do not always agree. The source made the active and inactive calls. The calls were made as follows, unless noted: active = hit-call score of the fitted dose curve at least 0.9, where 1 is the maximum; inactive = score below 0.9.

Experiment [1] can be described thus: Tanguay_ZF_120hpf_MO24: Oregon State University Tanguay Lab 24 Hour Post-fertilization zebrafish Assay for Mortality (AID 2284389). A digest of the protocol: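 Embryo death at 24 hpf was recorded as present or absent in Tropical 5D zebrafish, dechorionated at 4 hpf and dosed statically from 6 hpf (28C, 0.64% DMSO); 5 uM trimethyltin chloride served as positive control.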

Experiment [2] in a line: Tanguay_ZF_120hpf_DP24: Oregon State University Tanguay Lab 24 Hour Post-fertilization zebrafish Assay for Delayed Development (AID 2284390). The method, boiled down: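 Scored at 24 hpf as a binary present/absent call of delayed development by brightfield, with dead embryos not assessed. Embryos (5D wild type, chorion removed with pronase at 4 hpf) dosed statically from 6 hpf at 28 C in 0.64% DMSO.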

Experiment [3] in a line: Tanguay_ZF_120hpf_CRAN: Oregon State University Tanguay Lab 120 Hour Post-fertilization zebrafish Assay for Craniofacial Malformation (AID 2284397). The method, boiled down: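 Scoring of craniofacial malformation as a binary endpoint was done at 120 hpf by brightfield microscopy and was not done in dead embryos. Exposure was static, starting at 6 hpf, in dechorionated wild-type embryos held singly at 28C with 0.64% DMSO final.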

The nature of experiment [4]: Tanguay_ZF_120hpf_AXIS: Oregon State University Tanguay Lab 120 Hour Post-fertilization zebrafish Assay for Axial Malformation (AID 2284398). A digest of the protocol: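 Scoring was binary (present or absent) for body-axis defects, judged by brightfield imaging at 120 hpf in surviving larvae. Exposure was static at 28C from 6 hpf in chorion-free 5D wild-type embryos, with 0.64% DMSO vehicle.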

Experiment [5] is described as follows: Tanguay_ZF_120hpf_MORT: Oregon State University Tanguay Lab 120 Hour Post-fertilization zebrafish Assay for Mortality (AID 2284399). A digest of the protocol: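 Mortality, recorded present/absent via brightfield imaging at 24 and 120 hpf, in 5D zebrafish embryos exposed statically from 6 hpf after pronase chorion removal. Exposure at 28C, 0.64% DMSO vehicle, DMSO baseline.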

A short description of experiment [6]: Tanguay_ZF_120hpf_EDEM: Oregon State University Tanguay Lab 120 Hour Post-fertilization zebrafish Assay for Edema Malformation (AID 2284400). The method, boiled down: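 Edema recorded as a binary endpoint under brightfield at 120 hpf, excluding embryos that died. Exposure was static, sealed, 28C, from 6 hpf in dechorionated wild-type larvae, final DMSO 0.64%, DMSO as baseline.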

A short description of experiment [7]: Tanguay_ZF_120hpf_MUSC: Oregon State University Tanguay Lab 120 Hour Post-fertilization zebrafish Assay for Muscle Malformation (AID 2284401). The method, boiled down:
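Scored as a binary brightfield endpoint at 120 hpf, fitted versus DMSO. Single dechorionated wild-type (Tropical 5D) zebrafish embryos per well, statically exposed at 28C from 6 hpf onward with final DMSO 0.64%.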

A short description of experiment [8]: Tanguay_ZF_120hpf_BRN: Oregon State University Tanguay Lab 120 Hour Post-fertilization zebrafish Assay for Brain Region Malformation (AID 2284402). The method, boiled down: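 Binary brightfield scoring of brain malformation at 120 hpf in 5D wild-type larvae, chorion removed with pronase at 4 hpf. Static exposure began at 6 hpf, 28C, sealed plates, DMSO 0.64% (vol/vol) as vehicle baseline.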

Experiment [9] in a line: Tanguay_ZF_120hpf_TCHR: Oregon State University Tanguay Lab 120 Hour Post-fertilization zebrafish Assay for Touch Responsive (AID 2284403). A digest of the protocol:
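Binary touch-response calls are made at 120 hpf in 5D wild-type zebrafish larvae. These larvae were dechorionated with pronase and exposed singly from 6 hpf in sealed, dark plates at 28 °C with 0.64% DMSO final; dead embryos are excluded.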

A short description of experiment [10]: Tanguay_ZF_120hpf_ANY: Oregon State University Tanguay Lab 120 Hour Post-fertilization zebrafish Assay for Any Mortality and Malformation (AID 2284404). A digest of the protocol: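 Dechorionated Tropical 5D wild-type embryos, one per well from 6 hpf, static exposure in sealed, dark plates at 28C until 120 hpf, 0.64% DMSO final. Brightfield scoring of mortality and malformations as binary presence/absence, pooling 13 morphology endpoints.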

Experiment [11] can be described thus: CCTE_Padilla_ZF_Score.Craniofacial: CCTE's 144 Hour Post-fertilization zebrafish Assay Score for Craniofacial Malformation, Padilla Lab (AID 2284405). The method, boiled down: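 Craniofacial defects were scored at 6 dpf by two blinded observers using stereomicroscopy. Exposure of wild-type embryos began at 6–8 hpf in sealed wells of 10% Hanks' solution at 26C, with chemical removed by rinsing at 5 dpf.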

Experiment [12] in a line: IUF_NPC1_cytotoxicity_72hr: Cytotoxicity Assessment at 72 hours in the Leibniz Research Institute for Environmental Medicine (IUF) Neural Progenitor Cell Proliferation Assay (NPC1) (AID 2284332; active = hit-call score of the fitted dose curve at least 0.9, where 1 is the maximum;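 also: rising LDH signal means more cytotoxicity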). The method, boiled down:
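LDH in supernatant, resazurin→resorufin fluorescence (RFU), 72 h exposure, no re-dosing. Cells: primary hNPC spheres, one per well, EGF+FGF medium, 37C/5% CO2, pH 7.2-7.6. Fit: positive direction vs baseline and dynamic range.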

A short description of experiment [13]: CCTE_Mundy_HCI_iCellGluta_NOG_NeuronCount: CCTE's Neurite Outgrowth Assay in iCellGluta cells for Neuron Count, Mundy Lab (AID 2284340; active = hit-call score of the fitted dose curve at least 0.9, where 1 is the maximum;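 also: cells fixed about 48 h after compound addition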). A digest of the protocol: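 Neuron count read by automated high-content imaging of Hoechst 33342 and betaIII-tubulin/Alexa Fluor-488 labelling in human iPSC glutamatergic neurons. Activity fitted relative to DMSO.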
Experiment [14] in a line: CCTE_Mundy_HCI_iCellGluta_NOG_NeuriteCount: CCTE's Neurite Outgrowth Assay in iCellGluta cells for Neurite Count, Mundy Lab (AID 2284342; active = hit-call score of the fitted dose curve at least 0.9, where 1 is the maximum;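 also: chemical exposure about 48 hours starting 2 hours after plating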).
Experiment [15] is described as follows: TAMU_PeakParms_SingleDonor1434_Asystole: Texas A&M University (TAMU) 1.5-hr Human Induced Pluripotent Stem Cell (iPSC)-derived Cardiomyocytes Calcium (Ca+2) Flux Assay for Cardiotoxicity: Asystole (quiescence of beating) (AID 2284328; active = hit-call score of the fitted dose curve at least 0.9, where 1 is the maximum). The method, boiled down: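 Donor 1434 iPSC-cardiomyocytes exposed 90 min at 37C, 5% CO2, to 0.2, 1, 10 and 100 uM in 0.5% DMSO. Ca2+ dye fluorescence gave average peak frequency; POD is EC95, a 95% beat-rate drop versus controls.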

Experiment [16] can be described thus: CCTE_Deisenroth_DEVTOX-GLR_legacy_CellCount: (Legacy) Viability Assessment in CCTE's DevTox GLR-Endo Assay, Deisenroth Lab (AID 2284331). As to conditions: actives raise or lower the signal. A digest of the protocol:
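RUES2-GLR human pluripotent cells were seeded 24 h, then differentiated 48 h with two compound doses at 24 h intervals (10-point, 1 nM - 200 uM). Fixed nuclei were imaged and counted; bidirectional fitting versus 0.2% DMSO.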

The subject of experiment [17] is SRY-box transcription factor 17 (SOX17) Protein Expression, Deisenroth Lab, SOX17 (gene 64321). Description: CCTE_Deisenroth_DEVTOX-GLR_legacy_Sox17: (Legacy) CCTE's DevTox GLR-Endo Assay Evaluation of SRY-box transcription factor 17 (SOX17) Protein Expression, Deisenroth Lab (AID 2284341). As to conditions: actives raise or lower the signal. A digest of the protocol:
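Percent SOX17-positive cells, scored by high-content imaging as mean intensity exceeding pluripotent-control median by 5x BMAD, divided by cell count. Human RUES2-GLR endoderm differentiation, 48 h, two exposures 24 h apart, 1 nM–200 uM; DMSO-referenced bidirectional fitting.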

The test system of experiment [18] is SRY-box transcription factor 2 (SOX2) Protein Expression, Deisenroth Lab, SOX2 (gene 6657). Put plainly: CCTE_Deisenroth_DEVTOX-GLR_legacy_Sox2: (Legacy) CCTE's DevTox GLR-Endo Assay Evaluation of SRY-box transcription factor 2 (SOX2) Protein Expression, Deisenroth Lab (AID 2284346). The method, boiled down:
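Read-out: fraction of Sox2+ cells by high-content fluorescence imaging of fixed RUES2-GLR cells after 48 h differentiation with two 24 h-spaced exposures. Positivity cutoff 5x BMAD above endoderm control median; 0.2% DMSO median subtracted.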

A short description of experiment [19]: VALA_TUBIPS_Antagonist_CellCount: Viability Assessment in the VALA Sciences human iPS-derived Endothelial Tubule Formation (TUBIPS) Antagonism Assay (AID 2284335; active = hit-call score of the fitted dose curve at least 0.9, where 1 is the maximum).
Experiment [20] is described as follows: VALA_MIGHUV1_ScratchOnly_WoundArea: VALA Sciences human Umbilical Vein Endothelial Cell Migration (MIGHUV) Assay, Area of Scratch Wound Inhibited Recovery (AID 2284336; active = hit-call score of the fitted dose curve at least 0.9, where 1 is the maximum). The method, boiled down:
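Wound area remaining after 24 h recovery imaged by Hoechst nuclear fluorescence in scratched HUVEC cultures, chemicals added within 30 min of scratching across a 6-point series. Gain of signal fitted against 0.1% DMSO; cytochalasin D positive control.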

As for `O=C(O)C(F)(F)C(F)(F)C(F)(F)C(F)(F)C(F)(F)C(F)(F)C(F)(F)C(F)(F)F`, the call in [1], in experiment [2], in [3], in experiment [4], in experiment [5] and in experiment [6] was inactive. Moreover, the result in experiment [7], in experiment [8], in experiment [9], in [10] and in experiment [11] was inactive.
Regarding `CCOP(=S)(OCC)SCSC(C)(C)C`, the outcome in experiment [12], in experiment [13] and in [14] was inactive.
In general, AC50 refers to the concentration giving half of the maximal activity seen. As to `O=C(O)C(F)(F)C(F)(F)C(F)(F)C(F)(F)C(F)(F)C(F)(F)C(F)(F)C(F)(F)C(F)(F)F`, the call in experiment [13], in [14], in experiment [1], in experiment [2], in experiment [4] and in [5] was inactive. Besides, the outcome in [6], in [7], in experiment [8], in experiment [9] and in experiment [11] was inactive. In addition, the values for the concentration at half-maximal activity (AC50) in experiment [3] and in experiment [10] were 19.5 µM (active) and 8.9 µM (active), respectively.
Regarding `ClC1=C(Cl)[C@]2(Cl)[C@@H]3[C@@H]4C[C@@H]([C@H]5O[C@@H]45)[C@@H]3[C@@]1(Cl)C2(Cl)Cl`, in [15], the outcome was inactive.
As for `NS(=O)(=O)C(F)(F)C(F)(F)C(F)(F)C(F)(F)C(F)(F)C(F)(F)C(F)(F)C(F)(F)F`, the compound was classed as inactive in experiment [13], in [14], in experiment [1], in [4], in experiment [6] and in experiment [7]. For the same compound, the outcome in experiment [8], in experiment [9] and in experiment [11] was inactive. Further, the half-maximal activity concentration (AC50) was 16.4 µM (active) in experiment [2], 3.27 µM (active) in experiment [3], 5.51 µM (active) in experiment [5] and 2.59 µM (active) in [10].
Take `C=CC(N)=O`: the outcome in experiment [15], in [16], in experiment [12], in [17] and in experiment [18] was inactive.
Take `CO/C=C(/C(=O)OC)c1ccccc1COc1cccc(C(F)(F)F)n1`: the result in [12] was inactive. For the same compound, the AC50 was 35.8 µM (active) in [13] and 20 µM (active) in experiment [14].
With `O=S(=O)(O)C(F)(F)C(F)(F)C(F)(F)C(F)(F)F`, the compound was classed as inactive in [12], in experiment [13], in experiment [14], in [1], in experiment [2] and in experiment [3]. The compound was called inactive in experiment [4], in experiment [5], in [6], in experiment [7], in experiment [8] and in experiment [9]. Moreover, the compound was classed as inactive in [10] and in experiment [11].
As to `COc1ccc(O)c(C(C)(C)C)c1`, the compound was classed as inactive in experiment [13] and in [14].
With `c1cc2ccc3cccc4ccc(c1)c2c34`, the outcome in [15] was inactive.
On to `O=S(=O)(O)C(F)(F)C(F)(F)C(F)(F)C(F)(F)C(F)(F)C(F)(F)F`, for which the result in experiment [12], in [13], in experiment [14], in experiment [1], in experiment [2] and in [3] was inactive. Further, the result in experiment [4], in experiment [5], in [6], in [7], in experiment [8] and in experiment [9] was inactive. Moreover, in experiment [11], the result was inactive. The half-maximal activity concentration (AC50) in [3] was 85.1 µM (active); in [4] it was 84.8 µM (active); in experiment [6] it was 85.1 µM (active); in [7], 84.8 µM (active); in experiment [8], 81.8 µM (active); in experiment [9] it was 84.8 µM (active). Further, the AC50 in experiment [10] was 85.1 µM (active) and 71.3 µM (active); in experiment [11], 81.3 µM (active).
On to `Oc1ccc(C(c2ccc(O)cc2)(C(F)(F)F)C(F)(F)F)cc1`, for which the call in experiment [19] and in experiment [20] was inactive.
With `O=C(O)C(F)(F)C(F)(F)C(F)(F)C(F)(F)C(F)(F)F`, the compound was classed as inactive in experiment [1], in experiment [2], in experiment [3], in [4], in [5] and in experiment [6]. Further, the compound was called inactive in experiment [7], in [8], in [9], in [10] and in experiment [11].
With `CC1=C2C[C@H]3[C@@H](CC=C4C[C@@H](O)CC[C@@]43C)[C@@H]2CC[C@]12O[C@@H]1C[C@H](C)CN[C@H]1[C@H]2C`, the result in [16], in experiment [17] and in experiment [18] was inactive.
